The campaign covered roughly 100,000 compounds. About 4,200 (4.2%) were called active. For the sample, actives were picked, then their nearest neighbours and some compounds at random. Values without a mark were called inactive.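 Rule for the calls: active = single-dose well whose peak fluorescence ratio is a statistical outlier from its plate by either plate-standardised score or position-corrected B-score; inactive = the rest.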

The target of this assay is Voltage-dependent T-type calcium channel subunit alpha-1H (Homo sapiens) (UniProt O95180). As to the kind of experiment: Cav3.2 calcium influx blockers – cell-based, Fluo-4 calcium fluorescence, FDSS, MLSMR library, primary screen (AID 449739). Conditions: Cav3.2-expressing cells, at 10 µM, active compounds read low.
Sequence of Voltage-dependent T-type calcium channel subunit alpha-1H (Homo sapiens) (O95180 whole entry, looked up): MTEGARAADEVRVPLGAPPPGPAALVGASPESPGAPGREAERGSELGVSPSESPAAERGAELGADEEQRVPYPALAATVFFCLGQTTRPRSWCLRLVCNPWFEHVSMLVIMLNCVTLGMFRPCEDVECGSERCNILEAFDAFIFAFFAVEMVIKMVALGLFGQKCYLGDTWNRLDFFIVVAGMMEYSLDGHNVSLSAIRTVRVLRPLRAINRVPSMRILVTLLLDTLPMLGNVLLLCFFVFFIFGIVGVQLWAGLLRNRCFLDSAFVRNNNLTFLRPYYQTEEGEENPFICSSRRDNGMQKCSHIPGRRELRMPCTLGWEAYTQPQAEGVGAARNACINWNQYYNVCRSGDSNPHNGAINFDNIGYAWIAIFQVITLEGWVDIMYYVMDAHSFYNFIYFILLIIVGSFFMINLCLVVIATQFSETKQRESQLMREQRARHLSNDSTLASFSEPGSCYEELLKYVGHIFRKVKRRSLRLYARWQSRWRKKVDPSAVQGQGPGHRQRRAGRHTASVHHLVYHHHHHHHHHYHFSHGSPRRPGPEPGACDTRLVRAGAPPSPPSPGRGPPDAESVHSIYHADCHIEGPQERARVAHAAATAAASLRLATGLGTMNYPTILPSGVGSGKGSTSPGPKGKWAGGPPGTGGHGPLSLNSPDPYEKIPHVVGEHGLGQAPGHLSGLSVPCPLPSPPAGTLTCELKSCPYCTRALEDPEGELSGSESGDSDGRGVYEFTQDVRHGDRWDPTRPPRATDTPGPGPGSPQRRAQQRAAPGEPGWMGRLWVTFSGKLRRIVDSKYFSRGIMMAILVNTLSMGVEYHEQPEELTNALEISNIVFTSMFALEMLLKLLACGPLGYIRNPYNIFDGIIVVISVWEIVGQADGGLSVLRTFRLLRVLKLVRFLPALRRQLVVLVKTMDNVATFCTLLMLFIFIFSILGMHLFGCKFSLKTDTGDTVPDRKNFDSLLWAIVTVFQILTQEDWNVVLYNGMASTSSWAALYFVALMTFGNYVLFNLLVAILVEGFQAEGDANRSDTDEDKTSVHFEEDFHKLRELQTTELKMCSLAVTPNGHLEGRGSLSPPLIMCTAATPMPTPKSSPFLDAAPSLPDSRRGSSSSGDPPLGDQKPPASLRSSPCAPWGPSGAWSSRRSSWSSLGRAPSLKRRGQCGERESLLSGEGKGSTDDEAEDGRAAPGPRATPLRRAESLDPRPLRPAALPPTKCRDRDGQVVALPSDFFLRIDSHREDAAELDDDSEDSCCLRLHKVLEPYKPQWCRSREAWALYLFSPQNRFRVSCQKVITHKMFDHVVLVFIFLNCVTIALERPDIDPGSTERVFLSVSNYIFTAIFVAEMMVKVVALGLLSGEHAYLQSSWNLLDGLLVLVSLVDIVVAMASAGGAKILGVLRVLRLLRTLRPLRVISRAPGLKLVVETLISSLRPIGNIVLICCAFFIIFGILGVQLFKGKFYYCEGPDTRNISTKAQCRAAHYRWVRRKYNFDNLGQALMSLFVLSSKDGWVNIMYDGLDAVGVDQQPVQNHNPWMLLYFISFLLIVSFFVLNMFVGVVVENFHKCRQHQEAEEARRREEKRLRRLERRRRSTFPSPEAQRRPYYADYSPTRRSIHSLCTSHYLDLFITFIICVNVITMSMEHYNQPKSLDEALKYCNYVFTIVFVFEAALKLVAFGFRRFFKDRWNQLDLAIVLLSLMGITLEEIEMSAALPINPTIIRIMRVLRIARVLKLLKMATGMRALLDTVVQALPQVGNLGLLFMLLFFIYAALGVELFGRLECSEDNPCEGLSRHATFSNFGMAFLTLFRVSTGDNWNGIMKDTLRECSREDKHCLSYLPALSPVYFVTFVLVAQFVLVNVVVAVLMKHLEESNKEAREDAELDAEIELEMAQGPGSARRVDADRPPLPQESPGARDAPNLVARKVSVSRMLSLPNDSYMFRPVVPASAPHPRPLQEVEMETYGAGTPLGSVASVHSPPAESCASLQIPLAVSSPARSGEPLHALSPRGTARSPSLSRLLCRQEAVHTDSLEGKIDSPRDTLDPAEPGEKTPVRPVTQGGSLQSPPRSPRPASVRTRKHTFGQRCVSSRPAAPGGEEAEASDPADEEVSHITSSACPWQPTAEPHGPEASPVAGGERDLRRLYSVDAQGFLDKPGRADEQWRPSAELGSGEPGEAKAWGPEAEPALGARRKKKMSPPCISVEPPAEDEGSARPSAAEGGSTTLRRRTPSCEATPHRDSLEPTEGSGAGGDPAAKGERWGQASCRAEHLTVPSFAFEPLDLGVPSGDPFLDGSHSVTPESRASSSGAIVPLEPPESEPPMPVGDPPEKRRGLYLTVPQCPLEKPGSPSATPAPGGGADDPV
As for `COc1ccc(CCNC(=O)CCCCn2c(=O)[nH]c3ccccc3c2=O)cc1OC`, the B-score is 0.545. Regarding `CC(C)(C)NC(=O)C(c1ccco1)N(Cc1ccc2c(c1)OCO2)C(=O)Cn1nnc2ccccc21` (configuration not stated), the B-score was -1.57. Take `Cc1c(NC(=O)CCCOc2ccccc2)cccc1[N+](=O)[O-]`: the B-score is -0.161. As for `COc1ccccc1CNC(=O)c1ccc(SC)cc1OC`, the B-score was -2.74. With `O=C(NCCCCCCCCCNC(=O)C(F)(F)F)C(F)(F)F`, the B-score is -0.288. Consider `COc1ccc(C(=O)Nc2ccccc2C(=O)N/N=C/c2ccc(O)c(OC)c2)cc1`, for which the B-score was 0.134. The value for `COC(=O)C1=C(Nc2ccc(C)cc2)C=C(C)C(C(=O)OC)C1c1ccc(F)cc1` (configuration not stated) was -5.1 (active); that for `COc1ccc(OC)c(/C=N/NC(=O)CSc2nnc(C)n2-c2ccccc2)c1` was 2. Turning to `CCCCn1c(CN2CCN(CCO)CC2)nc2ccccc21`, the B-score was 1.86. `O=C(CN1CCCCCC1)N1c2ccccc2Sc2ccc(C(F)(F)F)cc21`: the B-score is -4.47 (active). On to `CCOc1ccc(-c2nnn(CC(=O)N3CCN(c4ccc(F)cc4)CC3)n2)cc1OCC`, for which the B-score was 0.122.

`CC(C)(CCl)C(=O)Nc1ccc(Sc2ccc(F)cc2)cc1`: the B-score was -7.91 (active). As to `COc1ccccc1-c1n[nH]c2c1[C@H](C)CC[C@H]2C(C)C`, the B-score is -2.06. For the compound `COc1ccccc1NC(=O)CSc1nnc(-c2ccoc2C)n1CCc1ccccc1`, the B-score is -2.79. `N#CC1=C(N)Oc2c(sc3ccccc23)C1c1ccco1` (configuration not stated): the B-score is -4.64 (active). As for `C[C@@H]1CC[C@]2(O[C@@H](CCO)C[C@H](O)[C@H]2O)O1`, the B-score was 0.111. To `Cc1ccc(C(=O)Nc2ccc3c(c2)OCO3)cc1S(=O)(=O)N1CCCCC1` belongs -5.28 (active); to `C/C=C(\C)C(=O)N1CC2(CC(c3cccc(NC(=O)CCCCC)c3)=NO2)C[C@@H]1C(N)=O` (some centres not stated), -0.0964; to `CCOC(=O)Cc1csc(NC(=O)C(C)(C)C)n1`, 0.211. With `COc1ccccc1N1CCN(Cc2ccc(OC)c3ccccc23)CC1`, the B-score is -1.06.

In the case of `COc1ccc(NC(=O)CC2COc3ccccc3O2)c(OC)c1` (configuration not stated), the B-score is -0.874. Turning to `O=C(NC1(C(F)(F)F)N=C2SCCN2C1=O)c1ccco1` (configuration not stated), the B-score was 0.645. The value for `CCOC(=O)Cc1csc(NC(=O)CSc2nc(C)cc(=O)[nH]2)n1` was -5.95 (active). For `N#Cc1nc(-c2ccc(OCc3ccccc3)cc2)oc1NCCCN1CCOCC1`, the B-score is -0.428. On to `Cc1cc(C(=O)CSc2nc(N)cc(=O)[nH]2)c(C)n1CCc1ccc(Cl)cc1`, for which the B-score was 0.737. With `Cc1n[nH]c(=S)n1/N=C/c1ccc(Br)o1`, the B-score is 0.825. The value for `Cc1nc(C)c(-c2csc(NCCc3ccccc3)n2)s1` was -6.45 (active); that for `CC(C)(C)CN1C(=O)C(=O)NC[C@H]1Cc1cccc2ccccc12` was 0.844; that for `Cc1ccccc1NC(=O)c1ccccc1` was 0.346. In the case of `Cn1ccnc1-c1nnn(-c2ccc(F)cc2)n1`, the B-score was -0.241.

For the compound `COc1ccc(C2/C=C\CN(S(=O)(=O)c3cccs3)CC(=O)N2Cc2ccc(F)cc2)cc1` (configuration not stated), the B-score was -1.93. `CNC(=O)c1[nH]cnc1C(=O)N[C@@H](CC(C)C)C(=O)OCc1ccccc1`: the B-score is -0.016. To `Cc1ccc(C(=O)NC2CCN(C(=O)N3CCOCC3)CC2)cc1` belongs 1.24. Turning to `CC(N=Cc1nc(-c2ccccc2)oc1O)c1ccccc1` (configuration not stated), the B-score is -4.84 (active). As for `Fc1ccc(-c2nnc(CSc3nnc(-c4ccc5c(c4)OCO5)o3)o2)cc1`, the B-score is -0.34. Consider `CC1CCCN(Cc2nc3c(c(=O)n(C)c(=O)n3C)n2CC(=O)c2ccccc2)C1` (configuration not stated), for which the B-score is -0.792. As to `COCCNC(=O)c1onc(CSc2cccc(C)c2)c1C(=O)O`, the B-score is 1.46.

As to `CCO[C@H]1OC(C(=O)Nc2ccccc2)=C[C@@H](C2CC2)[C@@H]1CCCO`, the B-score was 0.964. For the compound `CCCc1[nH]nc2c1C(c1ccc(Br)s1)C(C#N)=C(N)O2` (configuration not stated), the B-score is 0.903. The value for `c1ccc(CSc2nnc(-c3ccco3)c(-c3ccco3)n2)cc1` was 0.232. Consider `CCOC(=O)c1cc(NC(=O)c2ccc(Cl)cc2)c(=O)oc1-c1ccccc1`, for which the B-score is -0.21.

Regarding `COC(C[C@@H](O)C[C@@H](O)[C@H](C)OCc1ccccc1)OC`, the B-score is 0.484. To `CC(C)(C)n1nnnc1C(c1ccc(F)cc1)N1CCN(Cc2ccc3c(c2)OCO3)CC1` (configuration not stated) belongs -3.16. In the case of `C=CCn1c(SCc2cc(C(=O)OC)c(C)o2)nnc1-c1ccncc1`, the B-score was 0.333. For the compound `O=C(CSCc1ccccc1Cl)NNC(=O)c1ccccc1`, the B-score is -0.234. Turning to `Cc1ccccc1-c1nc(CS(=O)(=O)CC(=O)N2CCc3ccccc3C2)c(C)o1`, the B-score was -4.63 (active). To `c1ccc(-c2ccnc3nc(-n4cccc4)nn23)cc1` belongs 0.354; to `CC(=O)c1nn(-c2cccc(Br)c2)cc1C(=O)c1cccc2ccccc12`, -4.57 (active). For the compound `CC(/C=C/C1(O)C(C)CC(=O)CC1(C)C)OC1OC(CO)C(O)C(O)C1O` (configuration not stated), the B-score is 0.424. Consider `O=C(Nc1cccc2ncccc12)C(Cl)(Cl)Cl`, for which the B-score is 1.36.

For `CC(Sc1nc2ccccc2c(=O)n1Cc1ccco1)C(=O)c1ccccc1` (configuration not stated), the B-score is -4.25 (active). Take `CN(c1ccccc1)c1ccc(/C=c2\s/c(=C(/C#N)C(=O)C(C)(C)C)n(Cc3ccco3)c2=O)cc1`: the B-score was -7.8 (active).

As to `COc1cc(OC)c(/C=N/NC(=O)c2ccc([N+](=O)[O-])cc2)cc1Br`, the B-score was -0.234. As to `CC1=NN(C(=O)Cc2ccc(C)cc2)C(O)(c2cccnc2)C1` (configuration not stated), the B-score is 0.437.

In the case of `Cc1nc(-c2ccc(Cl)cc2)sc1C1(C)CC(c2ccccc2F)=NO1` (configuration not stated), the B-score is 1.15. Consider `CC(C)(C)C(=O)Nc1ccc(C(=O)N/N=C/c2ccccc2OC(=O)c2ccc(Cl)cc2Cl)cc1`, for which the B-score was -2.74. Consider `O=C(CCCOc1ccccc1)NCc1ccco1`, for which the B-score was -0.629.
